Drawing on PubChem BioAssay (EPA / NIEHS), this text covers outcome and AC50 for 68 compounds.

Results filed as inconclusive are left out. Activity calls are given as the source filed them. The calls were made as follows, unless noted: active = hit-call score of the fitted dose curve at least 0.9, where 1 is the maximum; inactive = score below 0.9.

In experiment [1] the target is Ratio of Nucleoli Translocation and Cytoplasm, AR (gene 367) (UniProt P10275). The experiment in a line: UPITT_HCI_U2OS_AR_TIF2_Nucleoli_Cytoplasm_Ratio_Agonist: University of Pittsburgh U2OS Androgen Receptor-Transcriptional Intermediary Factor 2 (AR-TIF2) Agonism High Content Imaging Assay for Ratio of Nucleoli Translocation and Cytoplasm (AID 2284000; active = hit-call score of the fitted dose curve at least 0.9, where 1 is the maximum;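 also: hits raise the red nucleolar to cytoplasm ratio above vehicle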). The method, boiled down: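 U2OS cells expressing RFP-tagged human AR and GFP-tagged TIF2 were imaged by high-content fluorescence microscopy. The endpoint is the ratio of nucleolar to cytoplasmic red fluorescence, fitted for gain of signal relative to DMSO. Concentration-response spanned 0.195 to 50 uM final (0.5% DMSO).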
Ratio of Nucleoli Translocation and Cytoplasm, AR (gene 367), sequence (P10275 whole entry, looked up): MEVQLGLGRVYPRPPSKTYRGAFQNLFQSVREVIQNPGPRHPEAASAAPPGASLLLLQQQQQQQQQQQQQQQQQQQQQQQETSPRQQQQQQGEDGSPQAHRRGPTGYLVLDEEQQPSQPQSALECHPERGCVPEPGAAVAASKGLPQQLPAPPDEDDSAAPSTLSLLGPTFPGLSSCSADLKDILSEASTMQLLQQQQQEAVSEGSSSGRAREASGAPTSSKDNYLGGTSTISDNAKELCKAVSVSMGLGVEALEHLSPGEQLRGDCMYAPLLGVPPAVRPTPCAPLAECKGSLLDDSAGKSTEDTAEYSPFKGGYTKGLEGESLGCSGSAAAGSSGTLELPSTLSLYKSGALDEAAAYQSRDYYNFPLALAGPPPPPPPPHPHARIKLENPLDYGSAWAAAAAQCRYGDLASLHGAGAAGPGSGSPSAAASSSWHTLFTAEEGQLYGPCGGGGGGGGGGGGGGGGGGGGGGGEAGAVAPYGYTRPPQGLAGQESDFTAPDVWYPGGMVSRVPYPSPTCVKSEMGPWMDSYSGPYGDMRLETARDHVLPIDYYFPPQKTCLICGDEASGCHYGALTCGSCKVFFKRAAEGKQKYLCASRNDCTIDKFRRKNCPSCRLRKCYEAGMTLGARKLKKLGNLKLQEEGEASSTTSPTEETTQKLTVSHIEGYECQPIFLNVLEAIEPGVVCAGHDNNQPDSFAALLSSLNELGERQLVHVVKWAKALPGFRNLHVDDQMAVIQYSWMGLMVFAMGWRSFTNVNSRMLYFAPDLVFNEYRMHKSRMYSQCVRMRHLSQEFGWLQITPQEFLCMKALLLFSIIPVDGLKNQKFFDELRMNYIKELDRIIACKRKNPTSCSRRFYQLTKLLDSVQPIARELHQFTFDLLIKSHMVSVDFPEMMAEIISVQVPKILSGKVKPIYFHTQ

The nature of experiment [2]: CCTE_Harrill_HTTr_Viability_MCF7: CCTE's 6-hour Cell Viability Assessment for the High-Throughput Transcriptomics (HTTr) Platform, in MCF-7 cells cultured in DMEM + 10% fetal bovine serum, Harrill Lab (AID 2284010). In outline:
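Viability measured through PI dye exclusion by high-content imaging at 6 h post-dosing.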

Experiment [3] in a line: CCTE_Harrill_HTTr_Apoptosis_MCF7: CCTE's 6-hour Apoptosis Assessment for the High-Throughput Transcriptomics (HTTr) Platform, in MCF-7 cells cultured in DMEM + 10% fetal bovine serum, Harrill Lab (AID 2284011). The method, boiled down: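 Apoptosis in MCF-7 cells grown in DMEM with 10% fetal bovine serum was scored after a six hour exposure by high content imaging of caspase-3/7 activation (CellEvent Caspase 3/7 Green), with DMSO serving as negative control and baseline.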

Experiment [4] in a line: CCTE_Harrill_HTTr_CellCount_MCF7: CCTE's Cell Proliferation Assessment for the High-Throughput Transcriptomics (HTTr) Platform, Harrill Lab (AID 2284012; active = hit-call score of the fitted dose curve at least 0.9, where 1 is the maximum;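 also: count of Hoechst-stained nuclei per well by high-content imaging in MCF-7 cells; cells exposed to compound for six hours; intended direction is loss of nuclei count meaning fewer cells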). In outline: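 Nuclei counting (Hoechst, high content imaging) in MCF-7 after a 6 h treatment at eight concentrations. Activity fitted bidirectionally, DMSO as negative control.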
A short description of experiment [5]: CCTE_Simmons_MITO_basal_resp_rate: CCTE's HepG2 Seahorse XF Respirometric Screening Assay at Basal Respiratory State, Simmons Lab (AID 2284001). As to conditions: actives raise or lower the signal. In outline:
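HepG2 cells were given test chemicals at 7 concentrations, 125 nM to 100 uM final, and oxygen consumption rate was read every 6 min (3 min mix, 3 min measure) over 72 min. Basal-phase OCR was fitted bidirectionally against DMSO.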

Experiment [6] in a line: CCTE_Simmons_MITO_max_resp_rate: CCTE's HepG2 Seahorse XF Respirometric Screening Assay at Maximal Respiratory State [uncoupled], Simmons Lab (AID 2284002). The conditions noted are these: actives raise or lower the signal. The method, boiled down:
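Uncoupled (FCCP) respiration of HepG2 cells served as the endpoint, with measurements at 6-minute intervals across a 72-minute run and compounds dosed at 7 concentrations up to 100 uM final.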

Experiment [7] in a line: CCTE_Simmons_MITO_inhib_resp_rate: CCTE's HepG2 Seahorse XF Respirometric Screening Assay at Inhibited Respiratory State [full ETC block], Simmons Lab (AID 2284006). As to conditions: actives raise or lower the signal. In outline:
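Inhibited respiration was taken as HepG2 oxygen consumption after rotenone/antimycin A, which followed test-compound and FCCP injections. Chemicals were tested at seven final concentrations from 125 nM to 100 uM. Activity was fitted bidirectionally relative to DMSO.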

Experiment [8] in a line: CCTE_Simmons_MITO_viability: CellTiter-Glo Viability Assessment for CCTE's HepG2 Seahorse XF Respirometric Screening Assay [post-hoc], Simmons Lab (AID 2284007; active = hit-call score of the fitted dose curve at least 0.9, where 1 is the maximum;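 also: cells exposed to chemical for 90 min before the ATP read; actives lower ATP signal relative to DMSO baseline meaning reduced viability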). In outline:
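HepG2 cells; test chemical 7 conc. (125 nM–100 uM final) × 90 min; then luminescent ATP detection. DMSO vehicle. Positive control dichlone, 8 conc. from 10 nM to 100 uM final. Loss-of-signal endpoint.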
On the technique in general: In ATP-based viability assays light output follows the ATP content of the culture.

Experiment [9] deals with Ratio of Nucleoli Translocation and Cytoplasm, AR (gene 367) (UniProt P10275). The experiment is described as follows: UPITT_HCI_U2OS_AR_TIF2_Nucleoli_Cytoplasm_Ratio_Antagonist: University of Pittsburgh U2OS Androgen Receptor-Transcriptional Intermediary Factor 2 (AR-TIF2) Antagonism High Content Imaging Assay for Ratio of Nucleoli Translocation and Cytoplasm (AID 2283999; active = hit-call score of the fitted dose curve at least 0.9, where 1 is the maximum;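 also: antagonists lower the DHT-driven ratio of nucleolar to cytoplasmic red signal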). In outline:
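High-content imaging quantifies the red nucleolar:cytoplasmic fluorescence ratio in U2OS cells with AR-RFP and TIF2-GFP. Final concentrations are 20 uM (screen) or 0.195–50 uM (dose response), analysed against DHT as baseline.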

`CC1=CCC(C(C)(C)O)CC1` (stereo not given): the result in experiment [1], in experiment [2], in experiment [3] and in [4] was inactive.
`C[C@]12CC[C@@H]3c4ccc(O)cc4CC[C@H]3[C@@H]1CC[C@@H]2O`: the figures for the AC50 in [5] and in experiment [8] were 27.1 µM (active) and 27 µM (active), respectively. In addition, the compound was called inactive in [6], in [7], in experiment [2] and in experiment [3].
For `CCCCCCOC(C)=O`, the result in experiment [2] and in [3] was inactive.
`OC[C@H]1O[C@@H](O[C@H]2[C@H](O)[C@@H](O)[C@H](O)O[C@@H]2CO)[C@H](O)[C@@H](O)[C@H]1O`: the outcome in experiment [9], in [2], in [3] and in experiment [4] was inactive.
Turning to `O=C(O)C1=NN(c2ccc(S(=O)(=O)O)cc2)C(=O)C1`, the result in [2], in experiment [3] and in experiment [4] was inactive.
Regarding `CCOC(=O)COC(=O)c1ccccc1C(=O)OCC`, the result in experiment [2] and in experiment [3] was inactive.
With `C[C@H](CCC(=O)O)[C@H]1CC[C@H]2[C@@H]3CC[C@@H]4C[C@H](O)CC[C@]4(C)[C@H]3CC[C@]12C`, the result in experiment [2], in [3] and in experiment [4] was inactive.
As to `NS(=O)(=O)c1cc(C(=O)O)c(NCc2ccco2)cc1Cl`, the result in experiment [2] and in [3] was inactive.
Regarding `CCOC(=O)C=Cc1ccccc1`, the outcome in experiment [2] and in [3] was inactive.
For `CC(O)CN` (stereo not given), the outcome in experiment [2] and in experiment [3] was inactive.
Regarding `CC(=O)OC/C=C(C)/C=C/C=C(C)/C=C/C1=C(C)CCCC1(C)C`, the result in experiment [2], in [3] and in experiment [4] was inactive.
As for `Cc1ccncc1`, the outcome in experiment [2] and in experiment [3] was inactive.
`CN(C)C(=O)Nc1ccccc1`: the outcome in experiment [2], in experiment [3] and in experiment [4] was inactive.
Turning to `CC(=O)CCC(=O)O`, the result in experiment [2] and in [3] was inactive.
Take `OCC=Cc1ccccc1`: the outcome in experiment [2] and in [3] was inactive.
`NC(=O)c1cnccn1`: the outcome in experiment [2] and in experiment [3] was inactive.
Regarding `COC(=O)c1ccc(C(=O)OC)cc1`, the result in experiment [2] and in experiment [3] was inactive.
Turning to `CCCCOCCOCCOCCO`, the result in experiment [2] and in experiment [3] was inactive.
With `C=C(C)C(N)=O`, the result in experiment [2] and in [3] was inactive.
Consider `C=C1CC/C=C(\C)CC[C@@H]2[C@@H]1CC2(C)C`, for which the result in [2] and in experiment [3] was inactive.
As to `Cc1cc(O)c2c(c1)C(=O)c1cc(O)cc(O)c1C2=O`, the outcome in [2], in experiment [3] and in experiment [4] was inactive.
`NC(N)=S`: the outcome in experiment [2], in [3] and in [4] was inactive.
Consider `CCCCCC(=O)O[C@]1(C(C)=O)CC[C@H]2[C@@H]3CCC4=CC(=O)CC[C@]4(C)[C@H]3CC[C@@]21C`, for which the outcome in [2] and in [3] was inactive.
Take `NC(N)=NC(N)=NCCc1ccccc1`: the result in [2], in experiment [3] and in experiment [4] was inactive.
Consider `C=CC(C)CCCC(C)(C)O` (stereo not given), for which the outcome in experiment [2] and in experiment [3] was inactive.
Consider `O=C1OCc2ccccc21`, for which the outcome in [2] and in experiment [3] was inactive.
For `CC(=O)CCc1ccc(O)cc1`, the outcome in experiment [2] and in [3] was inactive.
`CCCO`: the result in experiment [2] and in [3] was inactive.
Regarding `O=C(OCc1ccccc1)c1ccccc1O`, the result in experiment [2] and in [3] was inactive.
As for `Cc1cccc(O)c1`, the result in experiment [2], in experiment [3] and in experiment [4] was inactive.
With `c1coc(CNc2ncnc3nc[nH]c23)c1`, the result in experiment [2] and in [3] was inactive.
With `CC1=CCC(=C(C)C)CC1`, the outcome in [2] and in experiment [3] was inactive.
In the case of `CCCCCC1CCC(=O)O1` (stereo not given), the result in experiment [2] and in [3] was inactive.
Turning to `COc1ccccc1O`, the outcome in experiment [2], in experiment [3] and in experiment [4] was inactive.
Regarding `CCCCCCCCCO`, the result in experiment [2] and in [3] was inactive.
As to `CC(C)Cc1ccc(C(C)C(=O)O)cc1` (stereo not given), the outcome in experiment [2] and in [3] was inactive.
As to `NC(=O)c1c(Cl)cccc1Cl`, the result in experiment [2], in experiment [3] and in experiment [4] was inactive.
Turning to `Brc1cc(Br)cc(Br)c1`, the outcome in experiment [2], in experiment [3] and in experiment [4] was inactive.
Take `CCCCCCCCCCCCCC(=O)OCC`: the outcome in experiment [2], in experiment [3] and in [4] was inactive.
In the case of `CC(C)Cc1ccccc1`, the result in experiment [2], in [3] and in [4] was inactive.
On to `COC(=O)C(C)Oc1ccc(Oc2ncc(C(F)(F)F)cc2Cl)cc1` (stereo not given), for which the result in experiment [2], in experiment [3] and in experiment [4] was inactive.
Take `O=C(O)c1ccccc1O`: the result in experiment [2], in [3] and in experiment [4] was inactive.
With `O=C(O)c1cc(C(=O)O)c(C(=O)O)cc1C(=O)O`, the outcome in experiment [2], in experiment [3] and in [4] was inactive.
On to `O=c1cc(-c2ccc(O)cc2)oc2cc(O)cc(O)c12`, for which the result in experiment [2], in experiment [3] and in experiment [4] was inactive.
As for `CC(=O)C1C(=O)C=C(C)OC1=O` (stereo not given), the result in experiment [2], in experiment [3] and in experiment [4] was inactive.
As for `CC12CCC(C1)C(C)(C)C2O` (stereo not given), the result in experiment [2], in experiment [3] and in [4] was inactive.
Take `Cc1ccc(C(C)(C)O)cc1`: the result in [2], in experiment [3] and in [4] was inactive.
With `CC(=O)CC(=O)N(C)C`, the result in experiment [2], in experiment [3] and in experiment [4] was inactive.
As for `C1COCO1`, the result in experiment [2], in [3] and in experiment [4] was inactive.
Regarding `CC(C)(O)CCc1ccccc1`, the outcome in [2], in [3] and in [4] was inactive.
As for `CN(C)CCCNCCCN(C)C`, the result in experiment [2], in experiment [3] and in experiment [4] was inactive.
Consider `CN1CCc2cccc3c2[C@H]1Cc1ccc(O)c(O)c1-3`, for which the outcome in experiment [2], in experiment [3] and in experiment [4] was inactive.
Turning to `O=C1CCCCCCCCCCCC(=O)OCCO1`, the result in experiment [2], in experiment [3] and in [4] was inactive.
Regarding `CCCc1ccc(O)cc1`, the result in experiment [2], in [3] and in experiment [4] was inactive.
In the case of `CC(=O)C1=C(C)[C@@H]2C[C@@]3(C1)[C@H](C)CC[C@H]3C2(C)C`, the outcome in experiment [2], in [3] and in [4] was inactive.
Turning to `c1ccc2scnc2c1`, the outcome in experiment [2], in experiment [3] and in experiment [4] was inactive.
Take `CCCCOC(=O)C(C)OC(=O)CCC` (stereo not given): the outcome in experiment [2], in [3] and in experiment [4] was inactive.
Consider `CC(O)COCC(C)O` (stereo not given), for which the result in experiment [2], in experiment [3] and in [4] was inactive.
As to `[O-]/[N+](=N\O)c1ccccc1`, the result in experiment [2], in experiment [3] and in [4] was inactive.
For the compound `COc1ccc2[nH]cc(CCNC(C)=O)c2c1`, the outcome in [2], in experiment [3] and in experiment [4] was inactive.
For `CCCCCCCCCC(=O)OCC`, the result in [2], in experiment [3] and in experiment [4] was inactive.
On to `O=C(O)c1cc2ccccc2cc1O`, for which the outcome in experiment [2], in [3] and in experiment [4] was inactive.
With `CN(C)C`, the result in experiment [2], in experiment [3] and in experiment [4] was inactive.
With `O=C1OC2(c3ccc(O)cc3Oc3cc(O)ccc32)c2ccccc21`, the outcome in experiment [2] and in [4] was inactive. The AC50 (usually the midpoint of the concentration-response curve, whichever way the signal moves) in experiment [3] is 0.171 µM (active).
As for `NC(=O)c1cccnc1`, the result in [2], in experiment [3] and in experiment [4] was inactive.
In the case of `Cc1cccc(C)c1`, the result in experiment [2], in experiment [3] and in experiment [4] was inactive.
As for `COc1ccc(C(C)=O)cc1`, the outcome in experiment [2], in experiment [3] and in [4] was inactive.
With `c1ccc(Cc2ccccc2)cc1`, the result in experiment [2], in experiment [3] and in experiment [4] was inactive.
